Source: PubChem BioAssay AID1159580 (chemical genetic matrix, 2015)
Hit rate of the full screen: of about 5,500 compounds, about 2,000 (36%) were called active. Not shown: some 18% with an inconclusive outcome. Rule as the data show it: active = normalized growth mostly below about 0.91 (no sharp cut-off); inconclusive = no clear call, values can overlap the other calls; inactive = mostly above about 0.92. Some of the results follow.

Assay: chemical genetic growth profiling, strain panel (AID 1159580);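 also: tested at 20 µM; growth read once vehicle control cultures reached saturation at 30 °C; 1 = growth at the plate median or of vehicle wells; lower values mean less growth of the strain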
Conditions: growth OD

Measured: normalized growth

O=c1oc2c(O)c(O)cc3c(=O)oc4c(O)c(O)cc1c4c23
inactive: S. cerevisiae deletion strains, locus YKL009W, strain mrt4, active compounds read low 0.978 | S. cerevisiae deletion strains, locus YKL068W, active compounds read low 0.994 | S. cerevisiae deletion strains, locus YKL085W, strain MDH1 (second series), active compounds read low 0.972 | S. cerevisiae deletion strains, locus YKL085W, strain MDH1, active compounds read low 0.972 | S. cerevisiae deletion strains, locus YKR026C, strain gcn3, active compounds read low 0.992 | S. cerevisiae deletion strains, locus YLR102C, strain apc9, active compounds read low 0.933 | S. cerevisiae deletion strains, locus YLR113W, strain HOG1, active compounds read low 0.981 | S. cerevisiae deletion strains, locus YMR125W, strain sto1, active compounds read low 1 | S. cerevisiae deletion strains, locus YMR307W, strain GAS1, active compounds read low 0.731 | S. cerevisiae deletion strains, locus YNL183C, strain NPR1, active compounds read low 0.922 | S. cerevisiae deletion strains, locus YNL248C, strain rpa49, active compounds read low 0.912 | S. cerevisiae deletion strains, locus YNL250W, strain rad50, active compounds read low 0.947 | S. cerevisiae deletion strains, locus YOL012C, strain htz1 0.268 | S. cerevisiae deletion strains, locus YOR231W, strain MKK1, active compounds read low 0.972 | S. cerevisiae deletion strains, locus YPL256C, strain CLN2, active compounds read low 1.01 | S. cerevisiae deletion strains, locus YPR119W, strain clb2, active compounds read low 0.947 | S. cerevisiae deletion strains, locus YPR141C, strain kar3, active compounds read low 0.987
active: S. cerevisiae deletion strains, locus YJR075W, strain HOC1, active compounds read low 0.684 | S. cerevisiae deletion strains, locus YKL160W, strain elf1, active compounds read low 0.82 | S. cerevisiae deletion strains, locus YKL190W, strain CNB1, active compounds read low 0.712 | S. cerevisiae deletion strains, locus YKR001C, strain vps1, active compounds read low 0.54 | S. cerevisiae deletion strains, locus YKR091W, strain srl3, active compounds read low 0.924 | S. cerevisiae deletion strains, locus YLL001W, strain dnm1, active compounds read low 0.747 | S. cerevisiae deletion strains, locus YLL026W, active compounds read low 0.686 | S. cerevisiae deletion strains, locus YLL041C, strain sdh2, active compounds read low 0.904 | S. cerevisiae deletion strains, locus YLR027C, strain aat2, active compounds read low 0.772 | S. cerevisiae deletion strains, locus YLR039C, strain RIC1, active compounds read low 0.407 | S. cerevisiae deletion strains, locus YLR058C, strain SHM2, active compounds read low 0.578 | S. cerevisiae deletion strains, locus YLR221C, strain rsa3, active compounds read low 0.717 | S. cerevisiae deletion strains, locus YLR258W, strain gsy2, active compounds read low 0.747 | S. cerevisiae deletion strains, locus YLR262C, strain YPT6 (second series), active compounds read low 0.648 | S. cerevisiae deletion strains, locus YLR262C, strain YPT6, active compounds read low 0.556 | S. cerevisiae deletion strains, locus YLR268W, strain sec22, active compounds read low 0.356 | S. cerevisiae deletion strains, locus YLR320W, strain mms22, active compounds read low 0.617 | S. cerevisiae deletion strains, locus YLR330W, strain CHS5, active compounds read low 0.584 | S. cerevisiae deletion strains, locus YLR342W, strain FKS1 (second series), active compounds read low 0.401 | S. cerevisiae deletion strains, locus YLR342W, strain FKS1, active compounds read low 0.628 | S. cerevisiae deletion strains, locus YLR357W, strain rsc2, active compounds read low 0.627 | S. cerevisiae deletion strains, locus YLR370C, strain arc18, active compounds read low 0.422 | S. cerevisiae deletion strains, locus YLR371W, strain rom2, active compounds read low 0.605 | S. cerevisiae deletion strains, locus YLR384C, strain iki3, active compounds read low 0.724 | S. cerevisiae deletion strains, locus YLR418C, strain cdc73, active compounds read low 0.366 | S. cerevisiae deletion strains, locus YML016C, strain PPZ1, active compounds read low 0.626 | S. cerevisiae deletion strains, locus YML032C, strain rad52, active compounds read low 0.66 | S. cerevisiae deletion strains, locus YML120C, strain ndi1, active compounds read low 0.581 | S. cerevisiae deletion strains, locus YML124C, strain tub3, active compounds read low 0.778 | S. cerevisiae deletion strains, locus YMR058W, strain fet3, active compounds read low 0.848 | S. cerevisiae deletion strains, locus YMR078C, strain ctf18, active compounds read low 0.875 | S. cerevisiae deletion strains, locus YMR129W, active compounds read low 0.886 | S. cerevisiae deletion strains, locus YMR205C, strain PFK2, active compounds read low 0.685 | S. cerevisiae deletion strains, locus YMR223W, strain ubp8, active compounds read low 0.612 | S. cerevisiae deletion strains, locus YMR231W, strain pep5, active compounds read low 0.728 | S. cerevisiae deletion strains, locus YMR263W, strain SAP30, active compounds read low 0.616 | S. cerevisiae deletion strains, locus YNL067W, strain RPL9B, active compounds read low 0.572 | S. cerevisiae deletion strains, locus YNL071W, strain lat1, active compounds read low 0.86 | S. cerevisiae deletion strains, locus YNL128W, strain TEP1, active compounds read low 0.558 | S. cerevisiae deletion strains, locus YNL153C, strain GIM3, active compounds read low 0.492 | S. cerevisiae deletion strains, locus YNL209W, strain ssb2, active compounds read low 0.444 | S. cerevisiae deletion strains, locus YNL233W, strain BNI4, active compounds read low 0.594 | S. cerevisiae deletion strains, locus YNL271C, strain bni1, active compounds read low 0.885 | S. cerevisiae deletion strains, locus YNL298W, strain CLA4, active compounds read low 0.907 | S. cerevisiae deletion strains, locus YNL307C, strain MCK1, active compounds read low 0.787 | S. cerevisiae deletion strains, locus YNL322C, strain KRE1 (second series), active compounds read low 0.685 | S. cerevisiae deletion strains, locus YNR049C, strain mso1, active compounds read low 0.896 | S. cerevisiae deletion strains, locus YNR052C, strain pop2, active compounds read low 0.365 | S. cerevisiae deletion strains, locus YOL147C, strain pex11, active compounds read low 0.658 | S. cerevisiae deletion strains, locus YOR001W, strain rrp6, active compounds read low 0.735 | S. cerevisiae deletion strains, locus YOR061W, strain CKA2, active compounds read low 0.618 | S. cerevisiae deletion strains, locus YOR069W, strain VPS5, active compounds read low 0.69 | S. cerevisiae deletion strains, locus YOR070C, strain gyp1, active compounds read low 0.593 | S. cerevisiae deletion strains, locus YOR080W, strain dia2, active compounds read low 0.638 | S. cerevisiae deletion strains, locus YOR083W, strain WHI5, active compounds read low 0.717 | S. cerevisiae deletion strains, locus YOR106W, strain vam3, active compounds read low 0.507 | S. cerevisiae deletion strains, locus YOR136W, strain idh2, active compounds read low 0.796 | S. cerevisiae deletion strains, locus YOR144C, strain elg1, active compounds read low 0.68 | S. cerevisiae deletion strains, locus YOR184W, strain ser1, active compounds read low 0.538 | S. cerevisiae deletion strains, locus YOR265W, strain rbl2, active compounds read low 0.771 | S. cerevisiae deletion strains, locus YOR270C, strain vph1, active compounds read low 0.467 | S. cerevisiae deletion strains, locus YOR290C, strain snf2, active compounds read low 0.167 | S. cerevisiae deletion strains, locus YOR316C, strain cot1, active compounds read low 0.852 | S. cerevisiae deletion strains, locus YPL051W, strain arl3, active compounds read low 0.627 | S. cerevisiae deletion strains, locus YPL055C, strain LGE1, active compounds read low 0.624 | S. cerevisiae deletion strains, locus YPL078C, strain atp4, active compounds read low 0.767 | S. cerevisiae deletion strains, locus YPL106C, strain sse1, active compounds read low 0.809 | S. cerevisiae deletion strains, locus YPL240C, strain hsp82, active compounds read low 0.864 | S. cerevisiae deletion strains, locus YPL241C, strain CIN2, active compounds read low 0.816 | S. cerevisiae deletion strains, locus YPR163C, strain tif3, active compounds read low 0.876 | S. cerevisiae deletion strains, locus YPR167C, strain met16, active compounds read low 0.725 | S. cerevisiae deletion strains, strain wtn01, active compounds read low 0.511 | S. cerevisiae strains, strain wild type, active compounds read low 0.605
